Inconclusive results are not listed. Unmarked numbers belong to inactive results. Calls of active or inactive are those of the source. Calls come from the whole dose curve; as a rule, active = well fitted inhibition curve with a large enough effect; inconclusive = small, poorly fitted or top-dose-only effect; inactive = no such curve, though single readings can be large or run the other way.

Assay [1] has as its system Zika virus NS2B-NS3 protease (unlinked complex). As to the kind of experiment: Primary screen GU Rhodamine qHTS for Zika virus inhibitors: Unlinked NS2B-NS3 protease assay (AID 1347159). Note: nearly all actives have a fitted effect of over 60% in size. Summed up: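 Noncovalent NS2B hydrophilic domain–NS3 protease domain complex (25 nM) preincubated 15 min at room temperature with compounds (up to 114 microM) in 10 mM Tris-HCl pH 8.0, 0.01% Tween 20; 1.5 microM Rhodamine110 substrate added, fluorescence change over 15 min fitted to Hill equation.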

Assay [2] has as its system Zika virus NS2B-NS3 protease (linked construct). Nature of the assay: Primary screen NINDS Rhodamine qHTS for Zika virus inhibitors (AID 1347160). Note: nearly all actives have a fitted effect of over 55% in size. Summed up: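 Purified linked NS2B-NS3 protease (NS2B hydrophilic domain joined to NS3 protease by flexible linker), 25 nM in 10 mM Tris-HCl pH 8.0, 0.01% Tween 20. Compounds titrated, 15 min preincubation at room temperature; 1.5 microM Rhodamine110 substrate, FITC fluorescence change over 15 min.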
% is set by controls: 0 for no effect and ±100 for the full control effect; potency is the fitted concentration of half-maximal effect.

As for `Cc1ccc(O)cc1Nc1ccnc(Nc2cccc(C(N)=O)c2)n1`, the Potency entry in assay [1] and in assay [2] was “inactive” in each case.
For the compound `CCN(CC)CCCCCCNc1cc(OC)cc2c(C)ccnc12`, the Potency result in assay [1] and in assay [2] was “inactive” throughout.
Take `Cc1nc(C#Cc2ccnc(Cl)c2)c(C)n1-c1ccc(F)cc1`: the Potency result in assay [1] and in assay [2] was “inactive” each time.
With `CC(=O)CC(=O)Nc1ccc(Cl)c(C(F)(F)F)c1`, the Potency entry in assay [1] and in assay [2] was “inactive” each time.
Consider `O=C(Nc1cccc(C(F)(F)F)c1)Nc1ccc(Br)cc1-c1nn[nH]n1`, for which the Potency in assay [1] is 3.16 µM (active); in assay [2], 17.8 µM (active).
For the compound `COc1cc(NC(=O)c2cccc(-n3cc(NC(=O)Nc4cccc(C)c4)cn3)c2)cc(OC)c1OC`, the Potency result in assay [1] and in assay [2] was “inactive” throughout.
Take `COCC(c1ccc(C(F)(F)F)cc1)N1CCN(C2(C)CCN(C(=O)c3c(C)ncnc3C)CC2)CC1C` (stereo not given): the Potency entry in assay [1] and in assay [2] was “inactive” in each case.
On to `O=S1(=O)CCN(Cc2cc(NCC3CCOCC3)c3[nH]c(-c4ccccc4)cc3c2)CC1`, for which the Potency entry in assay [1] and in assay [2] was “inactive” each time.
As for `O=C(COc1ccc(C(=O)c2ccccc2)cc1)NC1CCN(Cc2ccccc2)CC1`, the Potency result in assay [1] and in assay [2] was “inactive” in each case.
Consider `C[C@@H]1O[C@@H](O[C@H]2[C@H](OC(=O)[C@]34CCC(C)(C)C[C@H]3C3=CCC5[C@@]6(C)C[C@H](O)[C@H](O[C@@H]7O[C@H](CO)[C@@H](O)[C@H](O)[C@H]7O)[C@](CO)(C(=O)O)C6CC[C@@]5(C)[C@]3(C)C[C@H]4O)OC[C@H](O)[C@@H]2O)[C@H](O)[C@H](O)[C@H]1O[C@@H]1OC[C@@H](O)[C@H](O[C@@H]2OC[C@](O)(CO)[C@H]2O)[C@H]1O` (stereo not given in full), for which the results for the activity change, negative = inhibition in assay [1] and in assay [2] were 10.7% [at 19.1 µM] and 31.9% [at 10.7 µM], respectively.
Consider `COc1cc(-c2nc(N[C@H](CO)Cc3ccccc3)ccc2C(=O)NCCOc2ccccc2)cc(OC)c1OC`, for which the Potency result in assay [1] and in assay [2] was “inactive” each time.
For the compound `CN(C)CCN(Cc1ccc(-c2ccc(CNCCc3ccccc3)cc2)cc1)C(=O)CCC1CCCC1`, the Potency entry in assay [1] and in assay [2] was “inactive” throughout.
For the compound `C=C1C(=O)OC2C=C(C)CC/C=C(\CO)CC(O)C12` (stereo not given), the Potency result in assay [1] and in assay [2] was “inactive” in each case.
`CC1(C)C2CCC(CO[C@@H]3O[C@H](CO[C@@H]4OC[C@](O)(CO)[C@H]4O)[C@@H](O)[C@H](O)[C@H]3O)C1C2` (stereo not given in full): the Potency result in assay [1] and in assay [2] was “inactive” throughout.
Regarding `COc1cc(/C=C/C(=O)NCCn2c(C(F)(F)F)cc3ccccc32)cc(OC)c1OC`, the Potency result in assay [1] and in assay [2] was “inactive” throughout.
For `O=[N+]([O-])c1ccc(Oc2ccc3c(c2)CCC(c2ccccc2)O3)nc1` (stereo not given), the Potency result in assay [1] and in assay [2] was “inactive” each time.
`O=C(Nc1ccc(Cl)cc1)c1ccccc1NCc1ccncc1`: the Potency entry in assay [1] and in assay [2] was “inactive” throughout.
Consider `Cc1nc2ccc(CN(C)c3ccc(C(=O)NC(CCC(=O)O)C(=O)O)s3)cc2c(=O)[nH]1` (stereo not given), for which the Potency result in assay [1] and in assay [2] was “inactive” throughout.
As for `CO[C@H]1[C@@H](O)[C@H](O[C@H]2CC[C@@]3(C)C(CCC4C3CC[C@]35COC6(COC(=O)C6)C3CCC45O)C2)O[C@@H](C)[C@@H]1OC1OC(CO)C(OC2OC(CO)C(O)C(O)C2O)C(O)C1O` (stereo not given in full), the Potency entry in assay [1] and in assay [2] was “inactive” in each case.
On to `CCN1CCC[C@@H]1CNC(=O)c1ccc2c(c1)NC(=O)c1cccc(C)c1S2`, for which the Potency result in assay [1] and in assay [2] was “inactive” throughout.
Turning to `CCN1CCN(Cc2ccc(C(=O)Nc3ccc(C)c(Oc4ccc5c(c4)CC(=O)N5)c3)cc2C(F)(F)F)CC1`, the Potency entry in assay [1] and in assay [2] was “inactive” each time.
As for `COC(=O)c1sccc1S(=O)(=O)Nc1ccc(Nc2ccccc2)cc1OC`, the Potency result in assay [1] and in assay [2] was “inactive” each time.
As to `C=C1C(=O)OC2C3=C(C)C(=O)CC3C(C)CC(O)C12` (stereo not given), the Potency result in assay [1] and in assay [2] was “inactive” throughout.
In the case of `Nc1nc(Cl)nc2c1ncn2C1OC(CO)C(O)C1F` (stereo not given), the Potency result in assay [1] and in assay [2] was “inactive” in each case.
`C=C1CCC2C(C)(C(=O)O)CCCC2(C)C1CCC1=CCOC1=O` (stereo not given): the Potency result in assay [1] and in assay [2] was “inactive” in each case.
Turning to `CCNC(=O)c1noc(-c2cc(Cl)c(O)cc2O)c1-c1ccc(OC)cc1`, the Potency entry in assay [1] and in assay [2] was “inactive” throughout.
As for `CCN1CCN(Cc2ccc(NC(=O)c3ccc(C)c(Oc4ncnc5[nH]c(C)cc45)c3)cc2C(F)(F)F)CC1`, the Potency entry in assay [1] and in assay [2] was “inactive” in each case.
Consider `CC1OC(OC2C(O)COC(O[C@@H]3[C@@H](O)[C@@H](O)[C@H](OC4C(OC(=O)[C@]56CCC(C)(C)CC5C5=CCC7[C@@]8(C)C[C@H](O)[C@H](OC9OC(CO)C(O)C(O)C9O)[C@@](C)(CO)C8[C@H](O)C[C@@]7(C)[C@]5(C)CC6)OCC(O)C4O)O[C@H]3C)C2O)C(O)C(O)C1O` (stereo not given in full), for which the activity change, negative = inhibition in assay [1] is 8.24% [at 19.1 µM]. In addition, in assay [2], the outcome is “inactive [at 10.7 µM]”.
Turning to `COc1cc(N2CCC(N)CC2)ccc1Nc1ncc(Cl)c(-c2c[nH]c3ccccc23)n1`, the Potency entry in assay [1] and in assay [2] was “inactive” throughout.
For the compound `c1ccc(-c2cnn3cc(-c4ccc(OCCN5CCOCC5)cc4)cnc23)cc1`, the Potency result in assay [1] and in assay [2] was “inactive” throughout.
Regarding `CC(C)(O)/C=C/C(=O)[C@](C)(O)[C@H]1[C@H](O)C[C@@]2(C)[C@@H]3CC=C4[C@@H](C[C@H](O[C@@H]5O[C@H](CO)[C@@H](O)[C@H](O)[C@H]5O)C(=O)C4(C)C)[C@]3(C)C(=O)C[C@]12C`, the Potency entry in assay [1] and in assay [2] was “inactive” each time.
On to `Cc1cn(CCN2CCN(c3ccccc3-c3cc(C#N)cc(C(=O)NCCCN4CCCC4)c3)CC2)c2ccccc12`, for which the Potency result in assay [1] and in assay [2] was “inactive” in each case.
As to `COc1cccc(-c2cn(-c3ccc(CCN4CCC(O)CC4)cc3)c3ncnc(N)c23)c1`, the Potency result in assay [1] and in assay [2] was “inactive” in each case.
As to `Cn1c(=O)c(F)c(Nc2ccc(I)cc2F)c2c(=O)n(CC(O)CO)cnc21` (stereo not given), the Potency entry in assay [1] and in assay [2] was “inactive” in each case.
For the compound `C=C1C(=O)OC2/C=C(\C)CC/C=C(\C)CC(OC(C)=O)C12` (stereo not given), the Potency entry in assay [1] and in assay [2] was “inactive” throughout.

These data come from PubChem BioAssay (NCATS).
